# Screens as filed in PubChem.
# Sampled rows, rich in hits. Any-hit rate of the full collection: about 4.1%.
# A1 inh = inhibitors of the anti-apoptotic protein A1, read as caspase activation; caspase activation, % (concentration not given with the values); MEF A1-2A-BIM cells, Caspase-Glo 3/7 luminescence, 3 h; percent of clofoctol response, vehicle zero; 0.066% of 330,000 active; AID 2462;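 active means over half of replicate activation scores above 10%, or exactly half above 10 with the replicate mean above 10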
# Mdm2-MdmX inh = inhibitors of human Mdm2/MdmX interaction; 3% of 330,000 active; SaOS-2 split-luciferase Mdm2/MdmX complementation, luminescence; O15151+Q00987; inhibition, % at 8 µM;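 active means inhibition of at least 50% at 8 µM in the primary screen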
# CSC inhib = blocks cancer stem cells; inhibition, % at 7.5 µM; cancer stem cell-like cells viability, luminescence; 1.1% of 300,000 active; in the data active means inhibition above about 75%; tested in HMLE shEcad cells
# Beta apoptosis = beta cell apoptosis inhibition. INS-1E cytokine-induced death, ATP luminescence, 48 h; percent of positive-control rescue, neutral wells zero. protection from apoptosis, % (concentration not given with the values). 0.8% of 300,000 active. AID 435005;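 active means Every replicate reaches about 75%, or at least half do and their mean reaches it too, limit read from the data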;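 further: 0% = cytokine-treated negative control wells and 100% = positive control rescue; higher means more ATP so stronger rescue from cytokine killing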
# aSyn UTR inh = MLPCN primary screen, SNCA 5' untranslated region; alpha-synuclein 5'UTR reporter, inhibitor activity; inhibition, % (tested at 7.5 µM); 0.82% of 300,000 active; in the data active means inhibition above about 60%;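 further: H4 neuroglioblastoma cells stably carrying SNCA 5'UTR luciferase fusion; 0% = DMSO wells and 100% = positive control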
# * = called active by the depositor; · = no result shown.
SMILES,A1 inh,Mdm2-MdmX inh,CSC inhib,Beta apoptosis,aSyn UTR inh
O=C(/C=C/c1ccc2c(c1)OCO2)c1c(O)n(CCC2=CCCCC2)c(=O)[nH]c1=O,-0.3,·,84.2*,0.5,·
CCCCOc1ccc(CN2CCN(CCO)CC2)cc1,-0.2,-17.9,29.8,-7.1,-51.8
C/C(=N\Nc1ccccc1)c1c(O)[nH]c(=O)[nH]c1=O,-0.1,17.8,81.6*,·,18.9
CC(C)OCCCNC(=O)c1c(N)n(Cc2cccs2)c2nc3ccccc3nc12,0.3,17.9,118.4*,-11.5,36.8
COC(=O)C1=C(c2ccccc2)C[C@@H]2CC[C@H]1N2C(=O)N1CCC(C)CC1,0.4,25.6,-1.8,-6.5,11.7
CN1CCN(c2ccc([N+](=O)[O-])c3no[n+]([O-])c23)CC1,2.6,·,104.3*,106.7*,97.8*
CCOS(C)(=O)=O,0.5,15.5,-10.3,0.6,·
O=C(c1ccccc1)C(CN1CCCC1)c1ccccc1 (stereo not given),0.2,·,49.5,92.1*,-77.4
COc1ccc(C(=O)C2CCCN(C3CSCCSC3)C2)c(OC)c1 (stereo not given),0.1,-9.5,77.5*,3.3,22.3
CCCCn1c(=O)c(C(=O)Nc2ncccc2C)c(O)c2ccccc21,0.1,25.9,8.3,-9.2,35.2
CCCCCn1c(=O)c(C(=O)NC(C)c2ccccc2)c(O)c2ccccc21 (stereo not given),1.2,31.9,34.2,109.4*,8.5
COc1ccc(CNC(=O)CCC(=O)N2C[C@H]3C[C@H](C2)c2cccc(=O)n2C3)cc1,0.6,16.4,-1.9,·,6.8
COc1ccc(N/N=C/c2c(O)n(-c3ccc(C)c(C)c3)c(=O)[nH]c2=O)cc1,0.8,-7.4,117.3*,-7.3,46.2
CCCCCn1c(=O)c(C(=O)Nc2ccccc2S(N)(=O)=O)c(O)c2ccccc21,-0.2,42.3,5.8,18.9,68.8*
CCCNC(=O)N1[C@H]2CC[C@@H]1C(C(=O)OC)=C(c1cccc(OC)c1OC)C2,-0.3,6.6,-6.5,-7.2,11.3
COC(=O)C1=C(c2cccc(OC)c2OC)C[C@@H]2CC[C@H]1N2C(=O)NC(C)C,0.3,12.7,-3.8,-10.6,11.8
O=C(CN1CCCC1)Nc1ccc(Cl)cc1C(=O)c1ccccc1,0.5,8.1,85.0*,16.8,32.3
CN1C(=O)C(c2ccc([N+](=O)[O-])cc2[N+](=O)[O-])C(=O)N(C)C1=O,-1.3,0.4,-3.9,-6.5,0.4
CC(C)[C@]12CC(=O)[C@H](C)[C@H]1C2,-0.9,16.0,1.2,-1.5,·
COc1cc(CN2CCN(c3cc(C)ccc3C)CC2)ccc1O,3.5,31.1,-5.4,107.8*,-22.7
Oc1c(Br)c(Br)c(Br)c(Br)c1Br,0.1,21.0,101.2*,-1.1,·
COc1cc2c(cc1/C=C/[N+](=O)[O-])OCO2,·,·,·,·,-5.5
CCOC(=O)C(O)(c1ccc(NC(=O)c2ccc(Cl)c(Cl)c2)cc1)C(F)(F)F (stereo not given),0.3,20.0,25.9,5.8,-54.0
CCN1CCN(CC(c2ccccc2)c2ccccc2)CC1,-1.5,7.8,4.4,-1.4,10.8
CCCCC/C=C\C/C=C\C/C=C\C/C=C\CCCC(=O)Nc1ccc(O)cc1,1.1,·,85.0*,·,-10.0
SMILES,A1 inh,Mdm2-MdmX inh,CSC inhib,Beta apoptosis,aSyn UTR inh
COC(=O)C1=C(c2ccc(OC(F)(F)F)cc2)C[C@@H]2CC[C@H]1N2C(=O)N1CCC(O)CC1,0.0,-13.8,-3.4,0.9,·
CCCCn1c(O)c(C(=O)/C=C/c2ccc3c(c2)OCO3)c(=O)[nH]c1=O,0.4,9.4,-5.9,·,-23.6
CC(C)=CCc1c(O)cc2c(c1O)C(=O)CC(c1ccc(O)cc1)O2 (stereo not given),-0.1,28.6,98.6*,·,-53.3
COC(=O)C1=C(c2ccc(Cl)c(C(F)(F)F)c2)C[C@@H]2CC[C@H]1N2C,0.7,-3.5,-11.4,-0.2,·
C/C(=N\Nc1ccccc1)c1c(O)n(-c2ccccc2)c(=O)[nH]c1=O,-0.8,-19.4,75.3*,1.2,·
CCCCCn1c(=O)c(C(=O)Nc2ccccc2C)c(O)c2ccccc21,0.6,25.3,0.8,·,-82.7
O=c1c2ccccc2nc(/C=C/c2ccccc2F)n1-c1ccccc1O,0.7,48.8,98.4*,14.5,-9.5
